Of roughly 7,900 targets only a part is listed; those with a hit were picked by preference. About 0.6% of all pairs of compound and target were hits.
Experiments:
Assay in all cases: log2 fold change, soluble protein after heating vs DMSO (PISA); higher = thermal stabilisation; K562 cells, 10 uM, 30 min; active = over 0.2 and 3.5 SD of the protein, either way, in both replicates (recomputed)
[1] = compound: CC[C@@H]1C(=O)N(C)c2cnc(Nc3ccc(C(=O)NC4CCN(C)CC4)cc3OC)nc2N1C1CCCC1
Summary of the method: (§1)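 For each measurement, 10 μM compound was applied for 30 min to K562 cells at 2×10^6 cells/mL. Aliquots were heated for 3 min across 48°C-58°C, pooled, and extracted in PBS with 0.5% NP-40 at 4°C; the supernatant after 21,000xg for 90 min was soluble protein. This was quantified by TMTpro 16plex LC-MS/MS with channel sums equalised, and thermal stability was reported relative to control samples from duplicates, on a log2 fold-change scale.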

[2] = compound: CC[C@@H]1C(=O)N(C)c2cnc(Nc3ccc(C(=O)N[C@H]4CC[C@H](N5CCN(CC6CC6)CC5)CC4)cc3OC)nc2N1C(C)C [volasertib]
Summary of the method: as §1

[3] = compound: CC[C@H](C)N1C=C(C2=C(C=C(C=C21)C3=CN=C(C=C3)N4CCNCC4)C(=O)NCC5=C(C=C(NC5=O)C)C)C
Summary of the method: as §1

[4] = compound: CC[C@H](C)[C@@H](C(=O)N[C@@H]([C@@H](C)O)C(=O)N[C@@H](CC(C)C)C(=O)[C@]1(CO1)C)NC(=O)[C@H]([C@@H](C)CC)N(C)C(=O)C [epoxomicin]
Summary of the method: as §1

[5] = compound: CCn1c(C(=O)N(C2CC2)C2CC2)cc2c3c(ncn3C)c(Nc3cc(C)n(C)n3)nc21
Summary of the method: as §1

[6] = compound: CCn1cc(-c2ccnc3[nH]c(-c4cccc(CN(C)C)c4)cc23)c(-c2ccc(NC(=O)N(C)C)cc2)n1
Summary of the method: as §1

[7] = compound: CN(C)CC(=O)Nc1ccc2[nH]c(=O)c3ccccc3c2c1
Summary of the method: as §1

[8] = compound: CN(CCOC1=CC=C(C=C1)C[C@H]2C(=O)NC(=O)S2)C3=CC=CC=N3 (racemic) [rosiglitazone]
Summary of the method: as §1

[9] = compound: CN1C2=C(C3=C1C(=O)N(N=C3)CC4=CC(=CC=C4)N)SC(=C2)S(=O)C
Summary of the method: as §1

[10] = compound: CN1CCC(CNc2ccc3ncc(-c4cccc(OC(F)(F)F)c4)n3n2)CC1
Summary of the method: as §1

[11] = compound: CN1CCN(CCOc2cc(OC3CCOCC3)c3c(Nc4c(Cl)ccc5c4OCO5)ncnc3c2)CC1 [saracatinib]
Summary of the method: as §1

[12] = compound: CN1CCN(c2nc(C3=C(c4c[nH]c5ccccc45)C(=O)NC3=O)c3ccccc3n2)CC1 [sotrastaurin]
Summary of the method: as §1

[13] = compound: CN1CC[C@H](c2c(O)cc(O)c3c(=O)cc(-c4ccccc4Cl)oc23)[C@H](O)C1 [alvocidib]
Summary of the method: as §1

[14] = compound: CN1CCc2c(c3ccccc3n2Cc2ccc(C(=O)NO)cc2)C1 [Tubastatin A]
Summary of the method: as §1

[15] = compound: CNC(=O)C1=CC=CC=C1NC2=NC(=NC=C2Cl)NC3=C(C=C(C=C3)N4CCOCC4)OC
Summary of the method: as §1

[16] = compound: CNC(=O)c1ccc(Nc2ncc(C(F)(F)F)c(NCc3nccnc3N(C)S(C)(=O)=O)n2)cc1 [defactinib]
Summary of the method: as §1

[17] = compound: CNCc1ccc(-c2[nH]c3cc(F)cc4c3c2CCNC4=O)cc1 [rucaparib]
Summary of the method: as §1

[18] = compound: CNc1nc(-c2ccc3c(N)n[nH]c3c2)cc(N2C[C@@H](C(=O)NC3CCCCC3)CC[C@H]2C)n1
Summary of the method: as §1

[19] = compound: COC(=O)N[C@@H](C)CNc1nccc(-c2cn(C(C)C)nc2-c2cc(Cl)cc(NS(C)(=O)=O)c2F)n1 [encorafenib]
Summary of the method: as §1

[20] = compound: COC(=O)[C@H](CCSC)NC(=O)C1=C(C=C(C=C1)NC[C@H](CS)N)C2=CC=CC=C2
Summary of the method: as §1

UniProt P52895, sequence (P52895 whole entry, looked up): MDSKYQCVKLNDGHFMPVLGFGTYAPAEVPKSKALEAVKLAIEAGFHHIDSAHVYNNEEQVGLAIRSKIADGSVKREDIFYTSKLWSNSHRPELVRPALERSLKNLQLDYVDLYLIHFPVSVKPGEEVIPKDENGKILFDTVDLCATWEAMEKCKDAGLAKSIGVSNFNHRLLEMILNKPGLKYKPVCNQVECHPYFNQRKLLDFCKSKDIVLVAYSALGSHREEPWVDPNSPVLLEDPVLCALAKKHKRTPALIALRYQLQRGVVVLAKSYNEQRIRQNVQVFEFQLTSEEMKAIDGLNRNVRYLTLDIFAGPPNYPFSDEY
UniProt Q53FZ2, sequence (Q53FZ2 whole entry, looked up): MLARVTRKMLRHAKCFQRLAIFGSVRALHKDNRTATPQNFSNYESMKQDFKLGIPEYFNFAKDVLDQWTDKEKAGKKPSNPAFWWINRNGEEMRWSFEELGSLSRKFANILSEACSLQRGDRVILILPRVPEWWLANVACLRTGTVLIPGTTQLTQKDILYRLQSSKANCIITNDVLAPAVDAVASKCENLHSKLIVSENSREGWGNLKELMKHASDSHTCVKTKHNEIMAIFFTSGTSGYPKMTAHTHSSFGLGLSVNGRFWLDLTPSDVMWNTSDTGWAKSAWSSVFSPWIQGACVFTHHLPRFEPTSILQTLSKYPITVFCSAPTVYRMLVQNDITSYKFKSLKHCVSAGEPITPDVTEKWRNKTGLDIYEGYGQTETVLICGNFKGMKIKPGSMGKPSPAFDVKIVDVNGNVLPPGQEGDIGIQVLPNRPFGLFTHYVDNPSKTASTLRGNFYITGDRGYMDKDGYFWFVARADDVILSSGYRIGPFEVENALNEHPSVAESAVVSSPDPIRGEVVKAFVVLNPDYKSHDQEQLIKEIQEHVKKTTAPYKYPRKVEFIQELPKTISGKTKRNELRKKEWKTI
UniProt P21283, sequence (P21283 whole entry, looked up): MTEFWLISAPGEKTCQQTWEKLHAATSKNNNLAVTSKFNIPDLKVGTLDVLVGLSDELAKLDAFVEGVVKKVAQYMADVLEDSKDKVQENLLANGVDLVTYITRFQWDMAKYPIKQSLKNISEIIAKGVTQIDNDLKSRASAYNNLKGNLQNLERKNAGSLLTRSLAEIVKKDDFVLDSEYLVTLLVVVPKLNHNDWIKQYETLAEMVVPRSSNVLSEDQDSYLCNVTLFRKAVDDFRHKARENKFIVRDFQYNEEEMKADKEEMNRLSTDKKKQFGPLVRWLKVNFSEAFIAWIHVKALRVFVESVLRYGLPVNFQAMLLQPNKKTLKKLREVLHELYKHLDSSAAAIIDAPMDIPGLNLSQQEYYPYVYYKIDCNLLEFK
UniProt O14981, sequence (O14981 whole entry, looked up): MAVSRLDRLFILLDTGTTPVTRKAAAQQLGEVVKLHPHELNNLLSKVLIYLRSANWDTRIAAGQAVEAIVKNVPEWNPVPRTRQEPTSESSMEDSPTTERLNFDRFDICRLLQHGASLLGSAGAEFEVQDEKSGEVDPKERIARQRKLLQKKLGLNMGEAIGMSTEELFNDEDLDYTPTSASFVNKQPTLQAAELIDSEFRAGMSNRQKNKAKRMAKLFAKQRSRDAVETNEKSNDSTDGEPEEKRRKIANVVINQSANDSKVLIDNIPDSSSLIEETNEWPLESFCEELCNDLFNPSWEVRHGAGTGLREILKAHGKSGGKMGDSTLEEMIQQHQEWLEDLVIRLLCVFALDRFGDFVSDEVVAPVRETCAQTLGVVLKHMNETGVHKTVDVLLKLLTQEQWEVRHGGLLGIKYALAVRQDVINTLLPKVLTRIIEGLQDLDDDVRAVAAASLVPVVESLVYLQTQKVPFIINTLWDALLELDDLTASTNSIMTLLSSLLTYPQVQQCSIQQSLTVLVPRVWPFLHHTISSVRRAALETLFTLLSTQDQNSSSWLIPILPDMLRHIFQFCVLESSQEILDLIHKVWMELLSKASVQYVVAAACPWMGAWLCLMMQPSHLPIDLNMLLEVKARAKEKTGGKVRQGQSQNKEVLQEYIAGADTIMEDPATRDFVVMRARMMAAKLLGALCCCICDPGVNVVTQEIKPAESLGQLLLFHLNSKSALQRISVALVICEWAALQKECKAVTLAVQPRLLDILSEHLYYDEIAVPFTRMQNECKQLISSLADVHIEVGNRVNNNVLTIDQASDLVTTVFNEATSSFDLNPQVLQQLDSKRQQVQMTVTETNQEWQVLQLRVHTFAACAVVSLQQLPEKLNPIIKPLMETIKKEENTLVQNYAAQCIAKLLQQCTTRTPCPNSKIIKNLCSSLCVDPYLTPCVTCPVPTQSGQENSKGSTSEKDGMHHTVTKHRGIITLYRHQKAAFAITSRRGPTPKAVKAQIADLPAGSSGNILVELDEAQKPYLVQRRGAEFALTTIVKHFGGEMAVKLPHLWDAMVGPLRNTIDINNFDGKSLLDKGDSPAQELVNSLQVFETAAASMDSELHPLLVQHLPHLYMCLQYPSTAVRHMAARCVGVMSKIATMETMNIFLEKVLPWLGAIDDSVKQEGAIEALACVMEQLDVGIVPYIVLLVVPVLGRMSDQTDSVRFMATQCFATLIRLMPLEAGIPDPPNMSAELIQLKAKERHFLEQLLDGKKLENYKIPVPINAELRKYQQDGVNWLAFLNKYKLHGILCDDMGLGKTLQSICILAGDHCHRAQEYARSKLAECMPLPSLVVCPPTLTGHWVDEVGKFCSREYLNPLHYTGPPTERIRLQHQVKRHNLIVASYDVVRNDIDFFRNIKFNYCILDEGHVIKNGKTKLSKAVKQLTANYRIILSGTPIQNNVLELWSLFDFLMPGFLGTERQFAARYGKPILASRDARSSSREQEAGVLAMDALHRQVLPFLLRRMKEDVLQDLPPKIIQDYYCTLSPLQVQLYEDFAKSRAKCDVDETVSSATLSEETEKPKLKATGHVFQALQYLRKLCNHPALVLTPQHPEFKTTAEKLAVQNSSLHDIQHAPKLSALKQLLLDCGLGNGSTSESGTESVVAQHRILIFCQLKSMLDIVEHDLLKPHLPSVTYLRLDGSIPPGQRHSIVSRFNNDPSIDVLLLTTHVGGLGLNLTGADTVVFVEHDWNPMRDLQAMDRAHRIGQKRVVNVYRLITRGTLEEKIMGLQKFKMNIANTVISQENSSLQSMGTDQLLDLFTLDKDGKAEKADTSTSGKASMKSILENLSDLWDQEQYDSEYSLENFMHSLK
UniProt Q8NBU5, sequence (Q8NBU5 whole entry, looked up): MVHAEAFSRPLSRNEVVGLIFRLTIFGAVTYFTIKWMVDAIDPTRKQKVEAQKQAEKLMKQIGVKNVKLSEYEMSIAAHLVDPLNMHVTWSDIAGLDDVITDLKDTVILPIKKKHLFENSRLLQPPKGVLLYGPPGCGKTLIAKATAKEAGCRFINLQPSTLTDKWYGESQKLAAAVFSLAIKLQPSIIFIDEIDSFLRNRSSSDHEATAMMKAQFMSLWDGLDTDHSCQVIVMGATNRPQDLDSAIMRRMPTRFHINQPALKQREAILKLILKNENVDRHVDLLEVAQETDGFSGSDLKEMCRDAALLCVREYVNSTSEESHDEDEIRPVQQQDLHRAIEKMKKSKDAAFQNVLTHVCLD
UniProt Q8WUW1, sequence (Q8WUW1 whole entry, looked up): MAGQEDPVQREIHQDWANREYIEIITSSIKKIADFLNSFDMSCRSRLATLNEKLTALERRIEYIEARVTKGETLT
UniProt O43823, sequence (O43823 whole entry, looked up): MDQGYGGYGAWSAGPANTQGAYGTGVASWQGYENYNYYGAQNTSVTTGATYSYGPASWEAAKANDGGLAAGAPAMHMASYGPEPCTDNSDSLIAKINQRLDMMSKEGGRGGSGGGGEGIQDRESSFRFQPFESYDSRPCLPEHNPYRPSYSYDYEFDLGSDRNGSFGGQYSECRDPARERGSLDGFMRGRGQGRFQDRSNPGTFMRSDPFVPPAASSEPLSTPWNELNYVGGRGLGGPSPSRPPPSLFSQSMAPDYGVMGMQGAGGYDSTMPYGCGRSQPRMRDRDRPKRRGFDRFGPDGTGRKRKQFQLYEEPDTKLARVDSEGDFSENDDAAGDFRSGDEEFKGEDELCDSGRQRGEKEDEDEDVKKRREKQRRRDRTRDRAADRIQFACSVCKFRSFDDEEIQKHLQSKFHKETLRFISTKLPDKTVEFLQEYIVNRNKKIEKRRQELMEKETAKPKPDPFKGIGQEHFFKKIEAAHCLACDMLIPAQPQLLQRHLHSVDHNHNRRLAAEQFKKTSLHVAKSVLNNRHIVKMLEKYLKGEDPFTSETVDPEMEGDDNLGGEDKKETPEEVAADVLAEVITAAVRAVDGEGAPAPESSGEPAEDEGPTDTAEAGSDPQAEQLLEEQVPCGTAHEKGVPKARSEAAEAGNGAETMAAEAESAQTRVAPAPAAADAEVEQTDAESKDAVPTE
UniProt Q9Y3D8, sequence (Q9Y3D8 whole entry, looked up): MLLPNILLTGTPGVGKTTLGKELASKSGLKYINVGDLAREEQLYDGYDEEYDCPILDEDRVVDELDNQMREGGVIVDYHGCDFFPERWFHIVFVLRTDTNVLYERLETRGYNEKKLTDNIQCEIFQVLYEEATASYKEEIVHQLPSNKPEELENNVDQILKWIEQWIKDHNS
UniProt Q99943, sequence (Q99943 whole entry, looked up): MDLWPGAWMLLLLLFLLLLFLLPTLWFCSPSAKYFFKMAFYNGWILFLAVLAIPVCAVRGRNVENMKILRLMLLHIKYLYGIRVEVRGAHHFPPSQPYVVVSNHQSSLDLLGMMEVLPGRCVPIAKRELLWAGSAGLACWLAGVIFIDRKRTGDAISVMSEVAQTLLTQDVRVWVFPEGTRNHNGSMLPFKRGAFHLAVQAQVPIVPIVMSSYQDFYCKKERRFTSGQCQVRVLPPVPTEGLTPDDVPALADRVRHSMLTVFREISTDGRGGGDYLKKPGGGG

Row | Target | log2 fold change [1] | log2 fold change [2] | log2 fold change [3] | log2 fold change [4] | log2 fold change [5] | log2 fold change [6] | log2 fold change [7] | log2 fold change [8] | log2 fold change [9] | log2 fold change [10] | log2 fold change [11] | log2 fold change [12] | log2 fold change [13] | log2 fold change [14] | log2 fold change [15] | log2 fold change [16] | log2 fold change [17] | log2 fold change [18] | log2 fold change [19] | log2 fold change [20]
1 | AGPAT1 (UniProt Q99943) | -0.032 (inactive) | -0.243 (active) | 0.015 (inactive) | -0.056 (inactive) | -0.007 (inactive) | -0.006 (inactive) | 0.032 (inactive) | -0.011 (inactive) | -0.102 (inactive) | 0.315 (active) | -0.009 (inactive) | 0.045 (inactive) | 0.002 (inactive) | -0.004 (inactive) | 0.074 (inactive) | -0.079 (inactive) | -0.109 (inactive) | -0.011 (inactive) | 0.039 (inactive) | 0.003 (inactive)
2 | AKR1C2 (UniProt P52895) | 0.27 (inactive) | 0.087 (inactive) | 0.03 (inactive) | -0.139 (inactive) | -0.039 (inactive) | 0.002 (inactive) | -0.006 (inactive) | -0.001 (inactive) | 0.568 (active) | -0.016 (inactive) | -0.108 (inactive) | -0.009 (inactive) | 0.08 (inactive) | 0.111 (inactive) | 0.052 (inactive) | 0.146 (inactive) | 0.146 (inactive) | 0.047 (inactive) | 0.094 (inactive) | -0.06 (inactive)
3 | BRD4 (UniProt O60885) | 1.89 (active) | 2.02 (active) | -0.007 (inactive) | 0.136 (inactive) | -0.016 (inactive) | 0.597 (active) | 0.169 (inactive) | -0.01 (inactive) | -0.09 (inactive) | -0.062 (inactive) | 0.047 (inactive) | -0.149 (inactive) | -0.044 (inactive) | -0.156 (inactive) | 0.065 (inactive) | -0.051 (inactive) | -0.073 (inactive) | 0.204 (inactive) | 0.01 (inactive) | -0.002 (inactive)
4 | ATG9A (UniProt Q7Z3C6) | -0.019 (inactive) | -0.326 (active) | 0.027 (inactive) | -0.007 (inactive) | 0.002 (inactive) | -0.06 (inactive) | 0.018 (inactive) | 0.008 (inactive) | 0.058 (inactive) | -0.118 (inactive) | 0.016 (inactive) | -0.084 (inactive) | -0.086 (inactive) | 0.067 (inactive) | -0.029 (inactive) | -0.09 (inactive) | -0.008 (inactive) | -0.052 (inactive) | 0.055 (inactive) | -0.013 (inactive)
5 | ATAD1 (UniProt Q8NBU5) | -0.008 (inactive) | -0.127 (inactive) | 0.056 (inactive) | 0.065 (inactive) | -0.013 (inactive) | -0.027 (inactive) | 0.064 (inactive) | 0.021 (inactive) | -0.033 (inactive) | -0.046 (inactive) | -0.044 (inactive) | 0.029 (inactive) | -0.007 (inactive) | 0.008 (inactive) | -0.032 (inactive) | -0.029 (inactive) | 0.018 (inactive) | 0.136 (inactive) | 0.017 (inactive) | -0.042 (inactive)
6 | AFDN isoform 5 (UniProt P55196) | -0.072 (inactive) | -0.254 (active) | 0.05 (inactive) | 0.047 (inactive) | -0.047 (inactive) | -0.099 (inactive) | 0.008 (inactive) | 0.044 (inactive) | -0.003 (inactive) | -0.353 (active) | -0.034 (inactive) | -0.032 (inactive) | -0.095 (inactive) | 0.025 (inactive) | -0.043 (inactive) | -0.115 (inactive) | 0.023 (inactive) | 0.035 (inactive) | 0.077 (inactive) | -0.033 (inactive)
7 | BTAF1 (UniProt O14981) | -0.087 (inactive) | -0.265 (active) | 0.061 (inactive) | 0.086 (inactive) | -0.047 (inactive) | -0.07 (inactive) | 0.027 (inactive) | -0.042 (inactive) | -0.055 (inactive) | -0.09 (inactive) | 0.087 (inactive) | 0.001 (inactive) | -0.022 (inactive) | -0.041 (inactive) | -0.027 (inactive) | -0.074 (inactive) | -0.089 (inactive) | -0.012 (inactive) | 0.026 (inactive) | 0.007 (inactive)
8 | ADRM1 (UniProt Q16186) | 0.122 (inactive) | 0.197 (inactive) | 0.024 (inactive) | -0.083 (inactive) | 0.04 (inactive) | -0.013 (inactive) | -0.006 (inactive) | 0 (inactive) | 0.045 (inactive) | 0.062 (inactive) | -0.086 (inactive) | -0.091 (inactive) | 0.042 (inactive) | 0.18 (inactive) | -0.067 (inactive) | 0.087 (inactive) | -0.022 (inactive) | 0.111 (inactive) | 0.108 (inactive) | 0.017 (inactive)
9 | AKAP8 (UniProt O43823) | 0.069 (inactive) | -0.268 (active) | -0.017 (inactive) | 0.003 (inactive) | 0.02 (inactive) | 0.026 (inactive) | -0.03 (inactive) | 0.017 (inactive) | 0 (inactive) | -0.131 (inactive) | 0.012 (inactive) | -0.021 (inactive) | 0.112 (inactive) | 0.002 (inactive) | -0.073 (inactive) | 0.01 (inactive) | 0.017 (inactive) | -0.126 (inactive) | 0.037 (inactive) | 0.008 (inactive)
10 | ACSM3 (UniProt Q53FZ2) | 0.021 (inactive) | -0.092 (inactive) | 0.062 (inactive) | 0.146 (inactive) | -0.03 (inactive) | -0.02 (inactive) | 0.154 (inactive) | 0.046 (inactive) | -0.099 (inactive) | -0.145 (inactive) | 0.031 (inactive) | 0.018 (inactive) | -0.021 (inactive) | 0.009 (inactive) | 0.053 (inactive) | -0.148 (inactive) | 0.142 (inactive) | -0.09 (inactive) | 0.021 (inactive) | -0.064 (inactive)
11 | AGPAT5 (UniProt Q9NUQ2) | -0.169 (inactive) | -0.281 (active) | -0.068 (inactive) | 0.007 (inactive) | 0.023 (inactive) | -0.13 (inactive) | 0 (inactive) | 0.01 (inactive) | -0.067 (inactive) | -0.25 (inactive) | 0.016 (inactive) | 0.08 (inactive) | -0.085 (inactive) | -0.075 (inactive) | -0.021 (inactive) | 0.011 (inactive) | 0.012 (inactive) | 0.083 (inactive) | -0.011 (inactive) | -0.019 (inactive)
12 | BRK1 isoform 2 (UniProt Q8WUW1) | 0.074 (inactive) | -0.021 (inactive) | -0.02 (inactive) | 0.497 (active) | 0.021 (inactive) | -0.009 (inactive) | 0.031 (inactive) | 0.011 (inactive) | -0.053 (inactive) | 0.137 (inactive) | 0.036 (inactive) | 0.007 (inactive) | -0.027 (inactive) | 0.037 (inactive) | -0.011 (inactive) | -0.074 (inactive) | -0.05 (inactive) | -0.03 (inactive) | -0.063 (inactive) | -0.018 (inactive)
13 | AK6 (UniProt Q9Y3D8) | -0.304 (inactive) | -0.438 (active) | -0.001 (inactive) | 0.08 (inactive) | -0.081 (inactive) | -0.007 (inactive) | 0.148 (inactive) | 0.074 (inactive) | 0.027 (inactive) | -0.322 (inactive) | -0.154 (inactive) | -0.121 (inactive) | -0.045 (inactive) | 0.03 (inactive) | 0.018 (inactive) | -0.095 (inactive) | 0.092 (inactive) | -0.053 (inactive) | 0.095 (inactive) | -0.09 (inactive)
14 | ALG11 (UniProt Q2TAA5) | -0.034 (inactive) | -0.17 (inactive) | 0.126 (inactive) | 0.038 (inactive) | -0.075 (inactive) | 0.006 (inactive) | 0.018 (inactive) | 0.021 (inactive) | -0.109 (inactive) | 0.042 (inactive) | 0.047 (inactive) | 0.013 (inactive) | -0.064 (inactive) | -0.023 (inactive) | -0.018 (inactive) | -0.021 (inactive) | -0.015 (inactive) | -0.021 (inactive) | 0.073 (inactive) | -0.082 (inactive)
15 | ATP6V1C1 (UniProt P21283) | 0.027 (inactive) | -0.196 (inactive) | 0.066 (inactive) | 0.064 (inactive) | -0.022 (inactive) | -0.282 (active) | -0.008 (inactive) | 0.032 (inactive) | 0.069 (inactive) | 0.377 (active) | -0.193 (inactive) | -0.07 (inactive) | 0.026 (inactive) | 0.059 (inactive) | -0.034 (inactive) | -0.011 (inactive) | 0.137 (inactive) | 0.004 (inactive) | 0.083 (inactive) | -0.013 (inactive)
